The values that follow come from PubChem BioAssay.

The source made the active and inactive calls.

The nature of assay [1]: E. coli DRC41 culture turbidity changes, primary screen, E. coli filamentation inducer project, strain DRC41, OD650, 48 h (AID 1152).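 Note: E. coli MC1000 strain DRC41 lacking acrAB efflux pump and sulA.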 The settings on record: E. coli DRC41 (acrAB sulA), higher = more signal, called active from +8 up or from −8 down.
Assay [2] is described as follows: small-molecule binders of probe aLefty1, primary screen, biochemical, small-molecule microarray, 635/667 nm fluorescence (AID 1153).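 Note: score merges spot fluorescence with signal-to-noise ratio from the scanned slide images.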 The settings on record: higher = more signal.
Assay [3] in a line: PSAC antagonists in infected red cells, primary screen, cell-based, P. falciparum Indochina, OD700, 1 h (AID 1154). Particulars: P. falciparum Indochina infected RBC osmotic lysis, higher = more signal, called active from +8 up or from −8 down.
Assay [4] is described as follows: PSAC antagonists in infected red cells, primary screen, cell-based, P. falciparum Indochina, OD700, 2 h (AID 1155).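 Note: lysis reports solute entry through the parasite surface anion channel PSAC; channel blockers reduce lysis of infected cells.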 Particulars: P. falciparum Indochina infected erythrocytes, osmotic lysis OD700; higher = more signal, called active from +8 up or from −8 down.
The nature of assay [5]: osmotic lysis modulators in infected erythrocytes, primary screen, PSAC antagonist project, cell-based, P. falciparum Indochina, OD700, 3 h (AID 1156). Particulars: higher = more signal, called active from +8 up or from −8 down.
The nature of assay [6]: PSAC antagonists in infected red cells, primary screen, cell-based, P. falciparum Indochina, OD700, 18 h (AID 1157). The settings on record: P. falciparum Indochina infected erythrocytes, osmotic lysis OD700, 18 h; higher = more signal, called active from +8 up or from −8 down.
Assay [7] is described as follows: modulators of S6 phosphorylation in cells, primary screen, cell-based, A549, cytoblot, luminescence, serum-stimulated (AID 1158).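 Note: serum-stimulated A549 lung adenocarcinoma cells; signal is phosphorylated S6 detected by cytoblot immunostaining with HRP secondary.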 The settings on record: A549 phospho-S6 cytoblot, 5 h, higher = more signal.
Assay [8] has as its target NADPH oxidase 2 (Homo sapiens) (UniProt P04839). The assay can be described thus: NOX2-dependent H2O2 signal modulators, primary screen, NOX inhibitor project, cell-based, HEK293-NOX2, PMA-stimulated, Amplex Red fluorescence (AID 1159). Note: test concentration not given here. The settings on record: 45 min, higher = more signal, called active from +8 up or from −8 down.
Assay [9] addresses NADPH oxidase 4 (Homo sapiens) (UniProt Q9NPH5). In words: NOX4-dependent H2O2 signal modulators, primary screen, NOX inhibitor project, cell-based, HEK293-NOX4, tetracycline-induced, Amplex Red fluorescence (AID 1160). The settings on record: 45 min, higher = more signal, called active from +8 up or from −8 down.
Assay [10] deals with NADPH oxidase 5 (Homo sapiens) (UniProt Q96PH1). The assay can be described thus: NOX5-dependent H2O2 signal modulators, primary screen, NOX inhibitor project, cell-based, HEK293-NOX5, Amplex Red fluorescence (AID 1161). The settings on record: HEK293-NOX5, ionomycin, 45 min, higher = more signal.
Chain of NADPH oxidase 5 (Homo sapiens) (Q96PH1 whole entry, looked up): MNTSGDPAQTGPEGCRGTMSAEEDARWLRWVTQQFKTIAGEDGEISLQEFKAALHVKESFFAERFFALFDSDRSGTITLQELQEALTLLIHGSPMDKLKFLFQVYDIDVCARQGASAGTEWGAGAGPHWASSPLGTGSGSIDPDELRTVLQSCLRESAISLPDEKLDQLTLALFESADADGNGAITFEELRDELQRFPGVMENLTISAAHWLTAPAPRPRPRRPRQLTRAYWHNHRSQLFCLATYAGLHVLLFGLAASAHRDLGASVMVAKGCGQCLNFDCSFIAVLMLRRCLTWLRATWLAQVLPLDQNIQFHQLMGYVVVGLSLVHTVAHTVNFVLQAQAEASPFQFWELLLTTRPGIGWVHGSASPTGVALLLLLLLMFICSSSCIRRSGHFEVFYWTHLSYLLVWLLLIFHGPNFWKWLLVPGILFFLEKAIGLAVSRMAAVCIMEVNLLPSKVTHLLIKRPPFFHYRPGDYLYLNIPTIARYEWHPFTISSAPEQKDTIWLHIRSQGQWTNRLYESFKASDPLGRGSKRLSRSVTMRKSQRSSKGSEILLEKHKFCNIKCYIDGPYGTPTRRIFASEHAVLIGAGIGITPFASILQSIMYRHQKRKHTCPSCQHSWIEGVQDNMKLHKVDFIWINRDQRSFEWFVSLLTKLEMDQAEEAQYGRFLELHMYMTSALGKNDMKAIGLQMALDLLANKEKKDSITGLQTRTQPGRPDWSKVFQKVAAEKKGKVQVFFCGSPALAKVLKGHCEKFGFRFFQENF
The nature of assay [11]: A549 cell viability effects, profiling panel, calcein-AM fluorescence, 48 h, basal (AID 1162). Note: test concentration not given here. The settings on record: higher = more signal.
Assay [12] in a line: adipocyte viability effects, profiling panel, cell-based, 3T3-L1 adipocytes, calcein-AM fluorescence, 48 h, basal (AID 1163). Note: test concentration not given here. Particulars: 3T3-L1 adipocytes viability, higher = more signal.
A short description of assay [13]: HepG2 cell viability effects, profiling panel, calcein-AM fluorescence, 48 h, basal (AID 1164). Note: test concentration not given here. The settings on record: higher = more signal.
A short description of assay [14]: MM1S cell viability effects, profiling panel, calcein-AM fluorescence, 48 h, basal (AID 1165).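 Note: viability of MM1S multiple myeloma cells under basal unstimulated conditions; test concentration not given here.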 Particulars: higher = more signal.
The nature of assay [15]: basal RPMI8226 viability, no added stimulus, profiling panel, cell-based, calcein-AM fluorescence, 48 h, PK04 Diversity Set (AID 1166).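 Note: cells grown under basal conditions without added stimulus; test concentration not given here.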 Particulars: RPMI8226 myeloma viability, higher = more signal.
A short description of assay [16]: basal HepG2 mitochondrial membrane potential changes, profiling panel, cell-based, JC-1 fluorescence, 24 h, 100 nL compound (AID 1167). Note: test concentration not given here. Particulars: higher = more signal.
Assay [17] in a line: basal 3T3-L1 adipocyte mitochondrial potential changes, profiling panel, cell-based, JC-1 fluorescence, 3T3-L1 adipocytes, 24 h, 100 nL compound (AID 1168). Note: test concentration not given here. Particulars: JC-1 mitochondrial fluorescence, higher = more signal, called active from +8 up or from −8 down.
A short description of assay [18]: basal RPMI8226 mitochondrial membrane potential changes, profiling panel, cell-based, JC-1 fluorescence, 24 h, 100 nL compound (AID 1169). Note: test concentration not given here. Particulars: RPMI8226 myeloma, JC-1 mitochondrial potential fluorescence, higher = more signal.
Assay [19] in a line: basal MM1S mitochondrial membrane potential changes, profiling panel, cell-based, JC-1 fluorescence, 24 h, 100 nL compound (AID 1170). Note: test concentration not given here. Particulars: higher = more signal.
A short description of assay [20]: A549 lung cancer cell viability effects, profiling panel, resazurin fluorescence, 24 h, PK04 Diversity Set (AID 1171). Note: test concentration not given here. The settings on record: higher = more signal, called active from +8 up or from −8 down. (The colour change of resazurin is a common sign of viable cells or microbes.)

Chain of NADPH oxidase 4 (Homo sapiens) (Q9NPH5 whole entry, looked up): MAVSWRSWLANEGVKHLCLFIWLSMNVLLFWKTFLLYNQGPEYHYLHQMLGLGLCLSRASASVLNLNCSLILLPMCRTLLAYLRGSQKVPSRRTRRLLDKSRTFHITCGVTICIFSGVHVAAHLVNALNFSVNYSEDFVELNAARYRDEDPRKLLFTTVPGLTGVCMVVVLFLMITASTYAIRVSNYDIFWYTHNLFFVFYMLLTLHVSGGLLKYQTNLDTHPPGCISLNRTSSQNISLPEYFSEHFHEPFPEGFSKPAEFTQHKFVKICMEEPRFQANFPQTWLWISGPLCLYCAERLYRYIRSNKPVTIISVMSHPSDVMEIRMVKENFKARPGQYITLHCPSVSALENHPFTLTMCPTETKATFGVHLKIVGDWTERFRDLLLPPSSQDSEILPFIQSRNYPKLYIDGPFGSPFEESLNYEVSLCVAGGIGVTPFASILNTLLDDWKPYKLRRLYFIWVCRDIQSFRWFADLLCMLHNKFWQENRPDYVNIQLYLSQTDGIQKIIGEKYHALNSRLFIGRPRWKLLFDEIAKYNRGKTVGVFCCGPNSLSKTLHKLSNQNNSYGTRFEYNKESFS
Chain of NADPH oxidase 2 (Homo sapiens) (P04839 whole entry, looked up): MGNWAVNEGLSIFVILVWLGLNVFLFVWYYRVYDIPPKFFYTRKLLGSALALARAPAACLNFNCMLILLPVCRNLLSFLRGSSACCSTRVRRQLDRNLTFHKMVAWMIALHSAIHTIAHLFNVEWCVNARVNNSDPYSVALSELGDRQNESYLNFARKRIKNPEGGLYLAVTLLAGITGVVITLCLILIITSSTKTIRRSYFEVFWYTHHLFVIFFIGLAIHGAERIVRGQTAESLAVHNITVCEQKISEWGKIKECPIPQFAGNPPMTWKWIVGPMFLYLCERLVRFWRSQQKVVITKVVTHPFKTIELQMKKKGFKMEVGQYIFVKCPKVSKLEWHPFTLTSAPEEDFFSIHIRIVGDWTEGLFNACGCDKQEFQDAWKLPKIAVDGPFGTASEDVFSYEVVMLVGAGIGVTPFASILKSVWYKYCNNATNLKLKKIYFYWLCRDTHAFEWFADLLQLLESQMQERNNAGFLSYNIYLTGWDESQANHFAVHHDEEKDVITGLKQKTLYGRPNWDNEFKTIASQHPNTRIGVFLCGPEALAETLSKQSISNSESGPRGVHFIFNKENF

With `COC(=O)[C@@]1(Cc2ccc(OC)cc2)[C@H]2c3cc(C(=O)N(C)C)n(Cc4ccc(OC)c(OC)c4)c3C[C@H]2CN1C(=O)c1ccccc1`, the z-score in assay [1] was -1.86 (inactive); in assay [3] it was 2.55 (inactive); in assay [4] it was 0.807 (inactive); in assay [5], 0.804 (inactive); in [6], 1.23 (inactive); in assay [7], -0.574. Further, the z-score in assay [8] is 0.178 (inactive); in assay [9], 1.13 (inactive); in [10] it was 2.18; in assay [11] it was -1.72; in assay [12] it was -0.204; in [13], -1.18. The z-score is -1.32 in [14]; -2.07 in [15]; 0.297 in assay [16]; -1.29 (inactive) in [17]; -0.605 in assay [18]; -1.11 in assay [19]. For the same molecule, the z-score in assay [20] was -1.35 (inactive). This molecule also displayed a composite z-score in assay [2] of 1.14.
As to `CCN(CC)c1ccc(N2CC=CC34O[C@@H]5/C=C\CCCOC(=O)C5[C@H]3C(=O)N(CCCO)[C@@H]4C2=O)cc1` (stereo not given in full), the z-score in assay [1] was -0.522 (inactive); in assay [3] it was 1.78 (inactive); in assay [4] it was 0.225 (inactive); in assay [5] it was -0.462 (inactive); in [6] it was 0.308 (inactive); in [7], -0.219. For the same molecule, the z-score is 0.024 (inactive) in [8]; 0.558 (inactive) in assay [9]; 0.931 in assay [10]; -0.13 in [11]; 0.275 in [12]; 0.616 in [13]. The z-score was 0.794 in assay [14]; -0.0911 in [15]; 0.472 in assay [16]; -0.546 (inactive) in assay [17]; -0.0632 in assay [18]; 0.918 in assay [19]. Also, the z-score in assay [20] was 0.876 (inactive). For the same molecule, the composite z-score in assay [2] is 0.235.
For the molecule `C=CCC(OC(C)=O)[C@@H]1[C@@H](N(Cc2cc3ccccc3o2)C(=O)c2ccc(-c3ccccc3)cc2)c2cc(OCCCO)ccc2N1C(=O)Cc1ccc2ccccc2c1` (stereo not given in full), the z-score in [1] was -0.0233 (inactive); in [3] it was 0.574 (inactive); in assay [4], -0.344 (inactive); in [5], -0.145 (inactive); in assay [6], 0.26 (inactive); in [7], 0.233. Also, the z-score is 0.972 (inactive) in assay [8]; -0.906 (inactive) in assay [9]; 1.53 in [10]; 0.809 in [11]; 0.778 in [12]; 1.48 in assay [13]. The z-score was 0.372 in assay [14]; -0.0122 in assay [15]; 1.64 in assay [16]; -0.211 (inactive) in assay [17]; -0.0273 in assay [18]; 0.293 in assay [19]. The z-score in [20] was 0.483 (inactive). This molecule had a composite z-score in assay [2] of -0.0984.
Consider `CCOC(=O)C[C@H]1[C@H](OC(=O)c2ccccc2-c2ccccc2)[C@@H](NC(=O)c2ccc(-c3ccccc3)cc2)c2cc(OCCCO)ccc2N1C(=O)c1ccccc1`, for which the z-score was 0.657 (inactive) in assay [1]; 0.568 (inactive) in [3]; 0.135 (inactive) in assay [4]; 1.02 (inactive) in assay [5]; 0.157 (inactive) in assay [6]; 1.1 in assay [7]. Further, the z-score in assay [8] is 0.35 (inactive); in [9], 0.169 (inactive); in [10], 1.46; in [11], 0.168; in assay [12], 0.405; in assay [13], 0.188. Also, the z-score was 0.0425 in assay [14]; -0.602 in assay [15]; 1.5 in [16]; 0.247 (inactive) in [17]; -0.312 in assay [18]; -0.0178 in assay [19]. Moreover, the z-score in assay [20] was 0.0248 (inactive). Besides, in assay [2], the composite z-score was 0.0121.
